Experimental data: PubChem BioAssay (EPA / NIEHS)
Active and inactive are the calls of the source. The calls were made as follows: active = hit-call score of the fitted dose curve at least 0.9, where 1 is the maximum; inactive = score below 0.9.

Read-out: C-C motif chemokine 2 (Homo sapiens) (UniProt P13500)
Experiment: BSK_KF3CT_MCP1: BioMAP Diversity Plus: KF3CT Assay for Monocyte Chemoattractant Protein 1 (MCP1/CCL2) Biomarker Activity (AID 2283073)
Details: primary human keratinocytes with fibroblasts; actives raise or lower the signal
Description: BSK_KF3CT is a cell-based, multiplexed-readout assay that uses keratinocytes and foreskin fibroblasts, a human skin primary cell co-culture, with measurements taken at 24 hours after chemical dosing in a 96-well plate.BSK_KF3CT_MCP1 is an assay component measured in the BSK_KF3CT assay. It measures MCP-1 antibody related to regulation of gene expression using ELISA technology.Data from the assay component BSK_KF3CT_MCP1 was analyzed into 1 assay endpoint. This assay endpoint, BSK_KF3CT_MCP1, was analyzed with bidirectional fitting relative to DMSO as the negative control and baseline of activity. Using a type of binding reporter, gain or loss-of-signal activity can be used to understand changes in the signaling as they relate to the gene CCL2. Furthermore, this assay endpoint can be referred to as a primary readout, because this assay has produced multiple assay endpoints where this one serves a signaling function. To generalize the intended target to other relatable targets, this assay endpoint is annotated to the cytokine intended target family, where the subfamily is chemotactic factor.
The levels of cell surface (or secreted, indicated by the prefix "s") biomarker endpoints were measured by ELISA. Overt cytotoxicity to cells in confluent adherent cultures (all systems other than the BT system) was assessed by measuring total protein levels using sulforhodamine B (SRB) staining in parallel cultures at the time of biomarker measurements, indicated as SRB endpoints. For proliferation assays for adherent cell types, individual cell types are cultured at sub-confluence and relative cell numbers quantified by SRB staining at time points optimized for each system (48 h: 3C and CASM3C systems; 72 h: BT and HDF3CGF systems; 96 h: SAg system). SRB was performed by staining cells with 0.1% SRB after fixation with 10% TCA and reading wells at 560 nm.Viability and proliferation of PBMC (T cells) was quantified by Alamar Blue reduction for the SAg and BT systems. For PBMC viability (referred to as PBMC Cytotoxicity within the assay endpoint names), cells were plated (75,000/well in a 96-well plate) and then chemical samples added for 1 h before addition of activators, SEB and TSST-1 (20 ng/mL final concentration each). Cells were incubated for 90 h. Then, Alamar Blue (20 uL/well) (Invitrogen, Cat DAL1100) was added for 6 h, and the plates were read with a fluorescence microplate reader at 546/580 nm (excitation/emission). For PBMC proliferation, cells were plated and activated as above but incubated for only 16 h prior to addition of Alamar Blue. Plates were read after 6 h.

SMILES | outcome | AC50
O=C(O)c1cccc(Oc2ccccc2)c1 | inactive | 
Cc1c(-c2cccnc2)c2ccccc2n1CCCCC(=O)O | inactive | 
COC(=O)c1c(Cl)c(Cl)c(C(=O)OC)c(Cl)c1Cl | inactive | 
CCCC(=O)OCC | inactive | 
COCCOCCOCCOC | inactive | 
Oc1ccc2c(c1)-c1ccccc1C2 | inactive | 
C1N2CN3CN1CN(C2)C3 | inactive | 
O=C(OC[C@H]1O[C@@H](OC(=O)c2cc(O)c(O)c(OC(=O)c3cc(O)c(O)c(O)c3)c2)[C@H](OC(=O)c2cc(O)c(O)c(OC(=O)c3cc(O)c(O)c(O)c3)c2)[C@@H](OC(=O)c2cc(O)c(O)c(OC(=O)c3cc(O)c(O)c(O)c3)c2)[C@@H]1OC(=O)c1cc(O)c(O)c(OC(=O)c2cc(O)c(O)c(O)c2)c1)c1cc(O)c(O)c(OC(=O)c2cc(O)c(O)c(O)c2)c1 | inactive | 
O=c1[nH]c2ccc(S(=O)CCN3CCC(Cc4ccc(F)cc4)CC3)cc2o1 (stereo not given) | inactive | 
CC(C)=CCC/C(C)=C/CO | inactive | 
CC(C)=CCCC(C)=CC=O | inactive | 
CCCN(C1CCN(C(=O)C2CCNCC2)CC1)[C@@H]1CCc2ccc(OC)cc2C1 | inactive | 
Cc1[nH]cnc1C[C@H]1CCc2c(C)c3ccccc3n2C1=O | inactive | 
Nc1cccc(N)c1 | inactive | 
CC(C)CCCCCCCOC(=O)CCCCC(=O)OCCCCCCCC(C)C | inactive | 
Nc1ccc(Nc2ccccc2)cc1 | inactive | 
CCOCCO | inactive | 
CCOCCOCCOCCO | inactive | 
CCC(C)(C)C(=O)O[C@H]1C[C@@H](C)C=C2C=C[C@H](C)[C@H](CC[C@@H]3C[C@@H](O)CC(=O)O3)[C@H]21 |  | 36.9 µM (active)
CC(O)CN(CCN(CC(C)O)CC(C)O)CC(C)O (stereo not given) | inactive | 

SMILES | outcome | AC50
CC(C)=CCCC(C)CCO (stereo not given) | inactive | 
Cc1ccc(S(=O)(=O)O)cc1C | inactive | 
CC[C@H]1CC[C@H](NCc2cc3c(cc2OC)[C@H]2C[C@H]2C(=O)N3C)[C@H](c2ccccc2)N1 | inactive | 
O=c1n(CC2CO2)c(=O)n(CC2CO2)c(=O)n1CC1CO1 (stereo not given) | inactive | 
Fc1ccccc1[C@@H](F)COC1CCC(Nc2ncnc3[nH]ncc23)CC1 (stereo not given in full) | inactive | 
O=P(OC(CCl)CCl)(OC(CCl)CCl)OC(CCl)CCl | inactive | 
O=C1CCC(N2C(=O)c3ccccc3C2=O)C(=O)N1 (stereo not given) | inactive | 
CCCCCCCCCCCCCCCO | inactive | 
COc1ccc(/C=C/S(=O)(=O)NC(=O)c2ccc(C)cc2Cl)cc1 | inactive | 
O=C(CCCCCCCCc1cccnc1)N1CCC(C=C(c2ccccc2)c2ccccc2)CC1 |  | 16.9 µM (active)
O=C1OC(=O)C2C3C=CC(C3)C12 (stereo not given) | inactive | 
Cn1c(=O)c2c(ncn2C)n(C)c1=O | inactive | 
O=C(O)CC(O)C(=O)O (stereo not given) | inactive | 
COCCOc1cc2cc(C(=O)NC3CCN(C(C)C)CC3)n(CC(=O)Nc3ccc(Cl)cn3)c2cn1 | inactive | 
Nc1nc2ncc(CNc3ccc(C(=O)N[C@@H](CCC(=O)O)C(=O)O)cc3)nc2c(=O)[nH]1 | inactive | 
O=C(O)c1cccc(N(Cc2cccnc2)c2ccc(OC(F)F)c(OC(F)F)c2)c1 | inactive | 
COC(=O)c1ccccc1O | inactive | 
CCCCCCCCO | inactive | 
CC(C)=CCC/C(C)=C\CO | inactive | 
C=CC(=C)CCC=C(C)C | inactive | 
